Compounds with a hit are over-represented: about 4.5% of the library has one in this group of screens.
PrP 5UTR inh – inhibition of PrP 5' UTR reporter expression; inhibition, % (test concentration not listed); 340,000 compounds, 0.35% hits; cell-based PrP 5' UTR mRNA reporter, plate reader; in the data active = inhibition above about 52%
BJeLR viability – MLPCN primary cell-based screen for lethality selective to Ras in HRASV12 cells. BJeLR (HRASV12) viability, CellTiter-Glo ATP luminescence, 48 h. AID 1554, 2009. 300,000 compounds, 0.17% hits. inhibition, % (concentration not given with the values); in the data active = inhibition above about 50%
PrPC TRFRET – inhibitors of human cell surface prion protein PrPC, primary screen, cell-based, TR-FRET. TR-FRET read-out. Major prion protein (Homo sapiens), P04156. AID 720596, 2013. 370,000 compounds, 0.43% hits. inhibition, % at 13.8 µM; in the data active = inhibition above about 24%
PfHsp40 rescue – rescue of yeast from PfHsp40 toxicity, primary screen, S. cerevisiae, ATP luminescence; S. cerevisiae expressing PfHsp40, growth rescue; growth rescue, % at 12.5 µM; 340,000 compounds, 0.68% hits; in the data active = growth rescue above about 28%, passing the limit was not always enough;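 note: yeast W303a lacking pdr1 and pdr3 grown in galactose medium; growth measured after three days at 30 °C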
FBA Mtb inh – Mtb FBA enzyme inhibitors, primary screen, biochemical, fluorescence, strain H37Rv | 360,000 compounds, 2.3% hits | purified M. tuberculosis FBA, fluorescence read-out | inhibition, % at 1 µM | AID 588726, 2011 | Fructose-bisphosphate aldolase (Mycobacterium tuberculosis (strain ATCC 25618 / H37Rv)), …; in the data active = inhibition above about 27%
Target sequence (P9WQA3 whole entry, looked up): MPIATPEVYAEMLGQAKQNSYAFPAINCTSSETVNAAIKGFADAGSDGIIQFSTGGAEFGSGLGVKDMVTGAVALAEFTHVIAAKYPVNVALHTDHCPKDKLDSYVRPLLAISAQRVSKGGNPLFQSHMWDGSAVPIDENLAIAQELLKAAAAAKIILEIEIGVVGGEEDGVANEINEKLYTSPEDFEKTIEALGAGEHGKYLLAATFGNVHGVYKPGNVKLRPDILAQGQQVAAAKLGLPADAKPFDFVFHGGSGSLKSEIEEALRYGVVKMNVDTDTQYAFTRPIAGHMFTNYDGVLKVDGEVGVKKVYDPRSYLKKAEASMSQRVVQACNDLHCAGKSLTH
GDH-TPI counter – GDH-TPI coupling enzyme inhibitors, primary screen, artefact control for M. tuberculosis FBA inhibitor project, biochemical, absorbance, full deck; GDH-TPI coupled enzyme counterscreen, NADH absorbance; 360,000 compounds, 1.2% hits; inhibition, % at 4.8 µM; in the data active = inhibition above about 30%
A number is an active result.

`C=CCC[C@H](Cc1ccc(F)cc1)C(=O)OC[C@H](Cc1c[nH]c2ccccc12)NC(=O)[C@@H](CC=C)CC(=O)NCCO` gave PrP 5UTR inh inactive, PrPC TRFRET inactive, PfHsp40 rescue 47, FBA Mtb inh inactive and GDH-TPI counter inactive.
For N#Cc1c(-c2cccs2)cc(-c2cccs2)[nH]c1=O the results were PrP 5UTR inh inactive, BJeLR viability inactive, PrPC TRFRET inactive, PfHsp40 rescue inactive, FBA Mtb inh inactive and GDH-TPI counter inactive.
`CCN1c2ccccc2-c2nc3ccccc3n2C1c1cccs1` (stereo unspecified) gave PrP 5UTR inh inactive, BJeLR viability inactive, PrPC TRFRET inactive, PfHsp40 rescue inactive, FBA Mtb inh active and GDH-TPI counter inactive.
`O=C(N/N=C/C=C/c1ccco1)c1cccnc1` gave PrP 5UTR inh inactive, BJeLR viability inactive, PrPC TRFRET inactive, PfHsp40 rescue inactive, FBA Mtb inh inactive and GDH-TPI counter 37.5.
`CC(C)c1cc2cc3ccc(=O)oc3cc2o1` gave PrP 5UTR inh inactive, BJeLR viability inactive, PrPC TRFRET inactive, PfHsp40 rescue inactive, FBA Mtb inh inactive and GDH-TPI counter inactive.
Screening CCCCNC(=O)C1c2ccccc2OCC(=O)N1Cc1cccnc1 (stereo unspecified) returned PrPC TRFRET inactive.
CCC(CC)C(=O)Nc1ccncc1 was read as BJeLR viability inactive.
Screening Cc1cccc(NS(=O)(=O)c2ccc(NC(=O)CN(c3cc([N+](=O)[O-])ccc3C)S(C)(=O)=O)cc2)c1 returned PrP 5UTR inh inactive, BJeLR viability 69.1, PrPC TRFRET inactive, PfHsp40 rescue inactive, FBA Mtb inh inactive and GDH-TPI counter inactive.
CCNC(=O)Nc1ccc2c(c1)c(=O)n(C)n2Cc1ccc(Cl)cc1 was read as PrPC TRFRET inactive, FBA Mtb inh active and GDH-TPI counter inactive.
For O=C(Cc1ccc(Br)cc1)N1CCOCC1 the results were PrP 5UTR inh inactive, BJeLR viability inactive, PrPC TRFRET inactive, PfHsp40 rescue 36.3, FBA Mtb inh inactive and GDH-TPI counter inactive.
CCc1ccc(NC(=O)CN2C(=O)C(=O)N(Cc3ccccc3)C2=O)cc1 was read as BJeLR viability inactive and PrPC TRFRET inactive.
`COc1ccc(C2C(C(=O)Nc3cc(OC)c(OC)c(OC)c3)CCC(=O)N2c2ccc(OC)cc2)cc1` (stereo unspecified) gave PrPC TRFRET inactive.
For O=c1cc(-c2ccccc2)oc2ccccc12 the results were PrP 5UTR inh inactive, PrPC TRFRET inactive, PfHsp40 rescue inactive, FBA Mtb inh inactive and GDH-TPI counter inactive.
`Cc1c(C)c2c(OCC(=O)N[C@@H](C)C(=O)O)cc3c(c2oc1=O)CCC(C)(C)O3` gave PrP 5UTR inh inactive, BJeLR viability inactive, PrPC TRFRET inactive, PfHsp40 rescue inactive, FBA Mtb inh active and GDH-TPI counter inactive.
Screening NS(=O)(=O)c1cccc(NC(=O)c2cc(-c3cccs3)nc3ccccc23)c1 returned PrP 5UTR inh inactive, BJeLR viability inactive, PrPC TRFRET inactive, PfHsp40 rescue inactive, FBA Mtb inh inactive and GDH-TPI counter inactive.
Screening CC(C)(C)CC(=O)O/N=C(\N)c1ccccn1 returned PrP 5UTR inh inactive, BJeLR viability inactive, PrPC TRFRET inactive, PfHsp40 rescue 72, FBA Mtb inh inactive and GDH-TPI counter inactive.
CC(C)(C)C(=O)Nc1ncc(C(F)(F)F)cc1Cl was read as PrP 5UTR inh inactive, BJeLR viability inactive, PrPC TRFRET inactive, PfHsp40 rescue inactive, FBA Mtb inh inactive and GDH-TPI counter inactive.
`COc1cc(OC)cc(-c2c(C#Cc3ccsc3)c3cc(-c4ccc(OC)c(OC)c4)ccc3n2C)c1` gave PrP 5UTR inh inactive, PrPC TRFRET inactive, PfHsp40 rescue inactive, FBA Mtb inh inactive and GDH-TPI counter 44.0.
Screening COC(=O)Cc1cc(=O)oc2cc(O)ccc12 returned PrP 5UTR inh inactive, BJeLR viability inactive, PrPC TRFRET inactive, PfHsp40 rescue inactive, FBA Mtb inh active and GDH-TPI counter inactive.
Cc1ccc(-c2cc(C(=O)O)c3ccccc3n2)c(C)c1 was read as PrP 5UTR inh inactive, BJeLR viability inactive, PrPC TRFRET inactive, PfHsp40 rescue inactive, FBA Mtb inh inactive and GDH-TPI counter inactive.
For O=C(CSc1cccc2cccnc12)N/N=C/c1ccc(O)cc1 the results were BJeLR viability inactive, PrPC TRFRET inactive, PfHsp40 rescue inactive, FBA Mtb inh inactive and GDH-TPI counter 46.8.
For Cc1oc2c(CN3CCCCC3C)c(O)ccc2c(=O)c1-c1ccccc1 (stereo unspecified) the results were PrP 5UTR inh inactive, BJeLR viability inactive, PrPC TRFRET inactive, PfHsp40 rescue inactive, FBA Mtb inh 173.6 and GDH-TPI counter inactive.
Screening Cc1ccccc1OCC(O)Cn1c2ccccc2c2ccccc21 (stereo unspecified) returned PrP 5UTR inh inactive, BJeLR viability inactive, PrPC TRFRET inactive, PfHsp40 rescue 111, FBA Mtb inh inactive and GDH-TPI counter inactive.
For COc1c2ccoc2nc2c(OC)c(OCC(O)C(C)(C)O)ccc12 (stereo unspecified) the results were PrP 5UTR inh inactive, PrPC TRFRET inactive, PfHsp40 rescue inactive, FBA Mtb inh 146.3 and GDH-TPI counter inactive.
`O=S(=O)(c1ccccc1F)N1CCC(c2nc3ccccc3o2)CC1` gave PrPC TRFRET inactive.
`O=C(NN=C1CCCC1)c1ccccc1[N+](=O)[O-]` gave PrP 5UTR inh inactive, BJeLR viability inactive, PrPC TRFRET inactive, PfHsp40 rescue inactive, FBA Mtb inh inactive and GDH-TPI counter inactive.
For O=C1NC2(C=Cc3c(ccc4ccccc34)O2)Oc2ccccc21 (stereo unspecified) the results were PrP 5UTR inh inactive, BJeLR viability inactive, PfHsp40 rescue inactive, FBA Mtb inh 152 and GDH-TPI counter inactive.
For O=C(C1COc2ccccc2O1)N1CCCCC1 (stereo unspecified) the results were PrP 5UTR inh inactive, PrPC TRFRET inactive, PfHsp40 rescue inactive, FBA Mtb inh inactive and GDH-TPI counter inactive.
For O=C(NCc1ccccn1)C(=O)NCC1OCCCN1S(=O)(=O)c1ccc(F)cc1 (stereo unspecified) the results were PrP 5UTR inh inactive, BJeLR viability inactive, PrPC TRFRET inactive, PfHsp40 rescue inactive, FBA Mtb inh inactive and GDH-TPI counter inactive.
For CC12CN3CCN(CC(C3)/C1=N\N=C1/C3CN4CCN(C3)CC1(C)C4)C2 the results were PrP 5UTR inh inactive, BJeLR viability inactive, PrPC TRFRET inactive, PfHsp40 rescue inactive, FBA Mtb inh 113 and GDH-TPI counter inactive.
For CCc1c(C2(O)CCCCC2)[nH]c2cc(C(F)(F)F)ccc12 the results were PrP 5UTR inh inactive, BJeLR viability inactive, PfHsp40 rescue 299.0, FBA Mtb inh inactive and GDH-TPI counter inactive.
For Cc1cccc(C)c1NC(=O)CSc1nnc(NC(=O)CN2CCOCC2)s1 the results were PrP 5UTR inh inactive, BJeLR viability inactive, PrPC TRFRET inactive, PfHsp40 rescue 64, FBA Mtb inh inactive and GDH-TPI counter inactive.
`COc1cc2c(cc1OC)-c1cc(Nc3ccccc3)nc(=O)n1CC2` gave PrP 5UTR inh inactive, BJeLR viability inactive, PrPC TRFRET inactive, PfHsp40 rescue inactive, FBA Mtb inh inactive and GDH-TPI counter inactive.
